Cathepsin G inh: inhibitors of human cathepsin G | P08311 | purified enzyme, AMC-tetrapeptide fluorescence, pooled mixtures | inhibition, % at 5 µM (by protocol) | hit rate 0.2% among 62,000 | AID 581;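 active = inhibition above 20% in each of the two mixture wells holding the compound; inactive = inhibition of 20% or less in either well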;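 note: 0% = enzyme control without mixture and 100% = blank lacking enzyme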
FXIIa inh mix: factor XIIa (human) inhibition, mixture screen. P00748. purified FXIIa, fluorogenic substrate, pooled mixtures. inhibition, % at 5 µM. hit rate 0.2% among 62,000. AID 684;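 note: 0% = enzyme without compound and 100% = no enzyme blank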
C1s inh: blocks human complement C1s protease activity; mean inhibition % of two 10-compound mixtures (stronger effect = higher value), % at 5 µM (by protocol); hit rate 0.16% among 62,000; AID 538; purified C1s, fluorogenic AMC substrate, pooled mixtures; P09871;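 active = inhibition above 20% in each of the two 10-compound mixture wells holding the compound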;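 note: 0% = enzyme wells lacking compound mixture and 100% = no-enzyme blank wells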
FXIa inh mix: factor XIa (human) inhibition, mixture screen; P03951; purified FXIa, fluorogenic substrate, pooled mixtures; inhibition, % at 5 µM; hit rate 0.19% among 62,000; AID 680;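 note: each value is inhibition by a whole ten-compound pool holding the compound; 0% = enzyme with no mixture and 100% = wells lacking enzyme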
Target sequence (P03951 19-387 limits assumed): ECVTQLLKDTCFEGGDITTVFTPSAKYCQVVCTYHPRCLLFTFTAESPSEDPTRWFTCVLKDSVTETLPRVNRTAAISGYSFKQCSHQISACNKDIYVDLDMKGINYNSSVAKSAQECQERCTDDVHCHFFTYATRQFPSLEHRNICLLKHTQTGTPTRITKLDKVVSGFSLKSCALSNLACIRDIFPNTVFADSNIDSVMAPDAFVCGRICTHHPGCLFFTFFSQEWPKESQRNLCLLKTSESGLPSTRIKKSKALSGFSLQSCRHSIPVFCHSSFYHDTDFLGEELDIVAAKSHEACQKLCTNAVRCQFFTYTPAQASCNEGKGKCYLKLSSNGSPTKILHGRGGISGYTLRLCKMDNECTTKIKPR
Target sequence (P03951 388-625 limits assumed): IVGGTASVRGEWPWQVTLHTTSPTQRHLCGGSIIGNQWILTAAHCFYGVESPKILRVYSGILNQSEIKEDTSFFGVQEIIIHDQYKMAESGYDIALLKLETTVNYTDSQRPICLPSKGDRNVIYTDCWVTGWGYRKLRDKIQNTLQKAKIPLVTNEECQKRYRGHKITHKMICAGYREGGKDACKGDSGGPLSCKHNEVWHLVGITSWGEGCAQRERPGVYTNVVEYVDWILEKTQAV
SKBR3 24h inh: SK-BR-3 proliferation inhibitors | SK-BR-3 viability, CellTiter-Glo ATP luminescence, 24 h; stronger effect = lower value | viability, % at 10 µM | AID 847 | hit rate 0.47% among 41,000;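 active = viability at or below the median of all test compounds minus 3 SD, in both replicates if run twice, cut at about 45% in these data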;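 note: 100% = median untreated cell wells and 0% = median positive control drug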
Her2 expr inh: inhibitors of human Her2 kinase expression | SKBR-3 HER2 protein level, AlphaScreen, 18-24 h; stronger effect = lower value | HER2 level % of control, % at 10 µM | hit rate 0.69% among 65,000 | AID 645;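 active = HER2 level under 5% of the carrier-only control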;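 note: 100% = DMSO carrier and 0% = 500 nM PU-H71 HSP90 inhibitor; lower value means stronger loss of Her2 protein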
Starred values were filed as active, the others as inactive; . = no result shown. Rows were chosen to be rich in hits. Some 1.5% of all compounds tested hit in one or more screens of this group. Cut-off read from the data, not from the text of the source, unless noted: active = inhibition above about 20% (passing the limit was not always enough); inactive = the rest.

SMILES	Cathepsin G inh	FXIIa inh mix	C1s inh	FXIa inh mix	SKBR3 24h inh	Her2 expr inh
O=C(Nc1ccccc1O)c1cc(S(=O)(=O)N2CCOCC2)ccc1Cl	4	-18	0	11	92	76
O=c1c(-c2ccco2)[n+]([O-])c2ccccc2n1OCc1ccccn1	20	-16	29*	29*	86	24
CCCS(=O)(=O)N1CCCC(C(=O)N2CCC(Cc3ccccc3)CC2)C1 (centres undefined)	9	1	12	5	.	123
Cc1ccc(-c2csc(NC(=O)CSc3ncn(-c4ccccc4)n3)n2)cc1	8	3	15	10	84	111
CC1CCCC(N2C(=O)NC(NC(=O)c3ccco3)(C(F)(F)F)C2=O)C1C (centres undefined)	12	3	13	7	107	88
CC1CCCCN1Cc1nc2c(c(=O)n(C)c(=O)n2C)n1Cc1cccc2ccccc12 (centres undefined)	8	-11	15	3	.	97
O=c1nc(-c2ccccc2)c2ccccc2[nH]1	7	7	9	7	110	90
CC1CCN(S(=O)(=O)c2cccc(C(=O)Nc3ccccn3)c2)CC1	-6	-19	-78	-9	93	65
O=C(O)c1cc(S(=O)(=O)Nc2ccc3c(c2)OCCO3)c(Cl)cc1Cl	13	4	11	5	.	80
COc1ccc(CNc2nc3c(c(=O)n(Cc4ccc(F)cc4)c(=O)n3C)n2C)cc1	8	11	2	7	92	104
Cc1cc(C)c2cc(CN(Cc3ccco3)C(=O)NCc3ccccc3)c(=O)[nH]c2c1	-2	3	2	9	37*	67
COCCCNC(=O)CN(c1ccc(OC)cc1)S(=O)(=O)c1ccc(NC(C)=O)cc1	7	12	16	10	107	91
CCOC(=O)C(C)Oc1ccc(C2NC(=O)NC(C)=C2C(C)=O)cc1Br (centres undefined)	2	8	-13	1	111	159
O=C1/C(=N/n2cnnc2)c2ccccc2N1Cc1ccccc1	8	3	3	0	90	-16*
CCc1cc(=O)oc2cc(C)cc(OCc3nn[nH]n3)c12	6	1	-16	0	96	78
O=C(O)CC1SC(=Nc2ccccc2)N(c2ccccc2)C1=O (centres undefined)	9	-24	15	5	84	.
COc1cc(NC(=O)c2csc3c2CCCC3)ncn1	34*	1	38	24	.	86
O=C(CCN1CCC(c2ccccc2)C1)c1cccs1 (centres undefined)	12	2	11	9	147	-45*
CC(C)C(=O)N(Cc1cc2ccccc2[nH]c1=O)C(C)(C)C	-2	4	-18	2	95	-27*
CCCCC(CC)Cn1c2nc3ccccc3nc2c2c(=N)oc(C)nc21 (centres undefined)	-7	-2	-97	-2	38*	0.9*
COc1ccc(-c2oc3ncnc(NCCCN4CCOCC4)c3c2-c2ccc(OC)cc2)cc1	10	4	0	2	67	-2.9*
O=C(NCc1ccc2c(c1)OCO2)C1CCN(c2ncccn2)CC1	12	5	21	6	76	113
O=C1NC(=O)C(CC(=O)N(Cc2ccco2)C2(C(=O)NC3CCCCC3)CCCCC2)N1 (centres undefined)	0	-18	-17	5	84	114
COc1ccc(C2c3c(oc4c(C)cc(C)cc4c3=O)C(=O)N2Cc2cccnc2)cc1OC (centres undefined)	1	4	-15	3	51	102
C=CCOc1c(Br)cc(CNn2nnnc2N)cc1OC	7	2	11	8	87	50
SMILES	Cathepsin G inh	FXIIa inh mix	C1s inh	FXIa inh mix	SKBR3 24h inh	Her2 expr inh
COC(=O)C1=C(N)Oc2cc(C)n(CCCn3ccnc3)c(=O)c2C1c1ccc(Cl)cc1 (centres undefined)	-3	15	-12	0	74	158
Cc1c(NC(=O)C2CCCN(S(=O)(=O)c3cnc[nH]3)C2)c(=O)n(-c2ccccc2)n1C (centres undefined)	-2	2	-5	24*	.	118
CCOc1ccc2nc(NC(=O)CN3CCC(n4nnc5cc(F)ccc54)CC3)sc2c1	-6	31*	-29	4	101	66
CCOC(=O)c1c(C)[nH]c(C(=O)COC(=O)C2CC2C)c1C (centres undefined)	17	6	13	27*	.	129
CCOC(=O)c1ccc(NC(=O)C(CC)(CC)C(=O)OCC)cc1	12	50*	10	1	94	182
COc1ccc(NCc2nnc(SCC(=O)c3ccc(OC)cc3)n2C)cc1	10	1	9	4	75	-43*
COC(=O)c1cc(Br)c(=O)n(-c2ccc(C(C)=O)cc2)c1	7	21*	-3	1	104	79
O=C(CSc1oc(-c2ccccc2)nc1S(=O)(=O)c1ccc(F)cc1)NCC1CCCO1 (centres undefined)	5	6	-15	4	96	-21*
